Experimental data reported in PubChem BioAssay (NCI).
Compounds without any hit were thinned out: in the full panel of roughly 79,000, 15% have a hit. Active and inactive are the calls of the source. No stated cut-off is given here; in the data, active means growth inhibition above about 70%; inactive means the rest.

Columns and labels:
[1] = NCI Yeast Anticancer Drug Screen. Data for the rad52 strain (AID 147);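 further: 0% = growth of vehicle-treated control cultures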; settings: S. cerevisiae rad52 mutant growth inhibition, active compounds read high
Method in brief: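 Vehicle-treated cultures served as the reference for growth inhibition of compound-exposed yeast bearing a DNA repair mutation.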

[2] = NCI Yeast Anticancer Drug Screen. Data for the wt1 strain (AID 149);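 further: 0% = growth of vehicle-treated wt1 cultures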; settings: S. cerevisiae wt1 strain (SPY 50644) growth inhibition, active compounds read high
Method in brief: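 Measured: growth of wt1 yeast under compound versus vehicle treatment, reported as inhibition.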

[3] = NCI Yeast Anticancer Drug Screen. Data for the rad50EPP+ strain (AID 151);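 further: 0% = growth of vehicle-treated control cultures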; settings: S. cerevisiae rad50 mutant strain, active compounds read high
Method in brief: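 In this screen, rad50EPP+ yeast were exposed to compounds. Growth inhibition was scored against vehicle-treated controls.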

[4] = NCI Yeast Anticancer Drug Screen. Data for the mgt1 strain (AID 153); settings: S. cerevisiae mgt1 mutant growth inhibition, active compounds read high
Method in brief: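 mgt1 strain exposed; growth vs vehicle control recorded as inhibition.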

[5] = NCI Yeast Anticancer Drug Screen. Data for the rad50 strain (AID 155);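 further: 0% = growth of vehicle-only cultures of the same strain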; settings: S. cerevisiae rad50 strain growth inhibition, active compounds read high
Method in brief: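 Growth of the mutant yeast was measured after compound exposure and referenced to vehicle-treated cultures.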

[6] = NCI Yeast Anticancer Drug Screen. Data for the mec2-1 strain (AID 157); settings: S. cerevisiae mec2-1 strain, active compounds read high
Method in brief: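 Vehicle-treated cultures served as reference for growth inhibition of compound-exposed mec2-1 yeast.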

[7] = NCI Yeast Anticancer Drug Screen. Data for the rad14 strain (AID 159);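 further: 0% = growth of vehicle-treated control cultures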; settings: S. cerevisiae rad14 strain growth inhibition, active compounds read high
Method in brief: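 Here, inhibition of yeast growth was measured after compound exposure, using a strain with a genetic defect in DNA damage repair and vehicle-treated cultures as the reference.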

[8] = NCI Yeast Anticancer Drug Screen. Data for the sgs1 mgt1 strain (AID 161);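 further: 0% = growth of cultures given vehicle only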; settings: S. cerevisiae sgs1 mgt1 strain, active compounds read high
Method in brief: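 Genetically altered yeast, compound exposure, growth inhibition relative to vehicle.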

[9] = NCI Yeast Anticancer Drug Screen. Data for the CLN2oe strain (AID 163);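 further: 0% = growth of vehicle-only control cultures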; settings: S. cerevisiae CLN2oe strain, active compounds read high
Method in brief: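 Inhibition relative to vehicle-treated yeast is reported. Cells: strain with genetic alteration in cell-cycle control, grown with compound.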

[10] = NCI Yeast Anticancer Drug Screen. Data for the cln2 rad14 strain (AID 165);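 further: 0% = growth equal to vehicle treated cultures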; settings: S. cerevisiae cln2 rad14 strain, active compounds read high
Method in brief: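 Each compound was tested on cln2 rad14 yeast. Inhibition of growth was calculated against vehicle-exposed controls.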

[11] = NCI Yeast Anticancer Drug Screen. Data for the bub3 strain (AID 167); settings: S. cerevisiae bub3 mutant strain, active compounds read high
Method in brief: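 Whole-cell yeast assay. The mutant strain was incubated with compounds, and growth inhibition was determined by comparison with vehicle-treated cells.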

[12] = NCI Yeast Anticancer Drug Screen. Data for the wt2 strain (AID 169);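 further: 0% = growth of vehicle-treated yeast cultures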; settings: S. cerevisiae wt2 strain growth inhibition, active compounds read high
Method in brief: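 Inhibition of yeast growth was determined after compound treatment, normalised to controls receiving only vehicle.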

[13] = NCI Yeast Anticancer Drug Screen. Data for the mlh1 strain (AID 171);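 further: 0% = growth of vehicle-treated control cultures of the same strain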; settings: S. cerevisiae mlh1 strain growth inhibition, active compounds read high
Method in brief: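 Vehicle-normalised growth inhibition of a repair- or checkpoint-altered yeast strain following compound treatment.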

[14] = NCI Yeast Anticancer Drug Screen. Data for the sgs1 strain (AID 173);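 further: 0% = growth of vehicle-only control cultures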; settings: S. cerevisiae sgs1 mutant, active compounds read high
Method in brief: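 Screen format: yeast with repair or checkpoint alterations, compound exposure, growth read relative to vehicle.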

[15] = NCI Yeast Anticancer Drug Screen. Data for the mlh1 rad18 strain (AID 175); settings: S. cerevisiae mlh1 rad18 strain growth inhibition, active compounds read high
Method in brief: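 Vehicle-treated cultures served as the reference for growth inhibition in a yeast strain carrying DNA damage repair alterations exposed to each compound.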

[16] = NCI Yeast Anticancer Drug Screen. Data for the rad18 strain (AID 177); settings: S. cerevisiae rad18 mutant growth inhibition, active compounds read high
Method in brief: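 Test articles were incubated with altered yeast defective in DNA damage repair. Results are given as inhibition of growth versus vehicle.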

[17] = at 5.0 µM (retest, dose inferred, filed as 0.5)
[18] = at 50.0 µM (retest, dose inferred, filed as 5.0)

Measured: growth inhibition

NC(N)=N/N=C/c1cc(Cl)cc(Cl)c1O
inactive: [1]; at 1.2 µM 5% | [1]; at 3.7 µM 4% | [1]; at 11.0 µM 21% | [1]; at 33.0 µM 51% | [2]; at 1.2 µM -14% | [2]; at 3.7 µM -19% | [2]; at 11.0 µM -29% | [2]; at 33.0 µM 1% | [3]; at 1.2 µM 19% | [3]; at 3.7 µM 49% | [3]; at 11.0 µM 50% | [3]; at 33.0 µM 60% | [4]; at 1.2 µM 18% | [4]; at 3.7 µM 17% | [4]; at 11.0 µM 33% | [5]; at 1.2 µM -15% | [5]; at 3.7 µM -7% | [5]; [17] 63% | [5]; at 11.0 µM 4% | [5]; at 33.0 µM 46% | [6]; at 1.2 µM -29% | [6]; at 3.7 µM -18% | [6]; at 11.0 µM -21% | [6]; at 33.0 µM 23% | [6]; at 50.0 µM 61.9% | [7]; at 1.2 µM -8% | [7]; at 3.7 µM 1% | [7]; at 11.0 µM 12% | [8]; [17] 4% | [9]; at 1.2 µM 15% | [9]; at 3.7 µM 23% | [9]; at 11.0 µM 21% | [9]; at 33.0 µM 33% | [10]; [17] 54% | [11]; at 1.2 µM -7% | [11]; at 3.7 µM -6% | [11]; [17] 46% | [11]; at 11.0 µM 4% | [11]; at 33.0 µM 49% | [12]; at 1.2 µM -49% | [12]; at 3.7 µM -40% | [12]; at 11.0 µM -30% | [12]; at 33.0 µM 30% | [13]; at 1.2 µM 12% | [13]; at 3.7 µM 9% | [13]; at 11.0 µM 21% | [13]; at 33.0 µM 68% | [14]; at 1.2 µM -12% | [14]; at 3.7 µM -14% | [14]; at 11.0 µM -1% | [14]; at 33.0 µM 37% | [15]; [17] 55% | [15]; at 50.0 µM 58.2% | [16]; at 1.2 µM -8% | [16]; at 3.7 µM -11% | [16]; at 11.0 µM -6% | [16]; at 33.0 µM 49%
active: [1]; at 100.0 µM 98% | [2]; at 100.0 µM 95% | [3]; at 100.0 µM 74% | [4]; at 33.0 µM 88% | [4]; at 100.0 µM 99% | [5]; [18] 95% | [5]; at 50.0 µM 79.7% | [5]; at 100.0 µM 97% | [6]; [17] 73% | [6]; [18] 96% | [6]; at 100.0 µM 98% | [7]; at 33.0 µM 72% | [7]; at 100.0 µM 98% | [8]; [18] 98% | [9]; at 100.0 µM 93% | [10]; [18] 93% | [11]; [18] 96% | [11]; at 100.0 µM 97% | [12]; at 100.0 µM 97% | [13]; at 100.0 µM 98% | [14]; at 100.0 µM 98% | [15]; [18] 97% | [16]; at 100.0 µM 95%
